Most compounds without a hit are left out; they make up all but 3.4% or so of the library.
PLCb3 inh: PLC-beta3 (human) inhibition, primary screen; Q01970; Purified PLC-beta3, fluorogenic substrate, fluorescence; inhibition, % at 12.2 µM; actives 0.18% (n = 370,000); AID 720704; in the data active = inhibition above about 11%
ADAM17 inh: inhibitors of human ADAM17 | recombinant ADAM17, EDANS/DABCYL FRET peptide cleavage | inhibition, % at 6.95 µM | actives 0.83% (n = 370,000) | AID 720648;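 active = inhibition above the mean of compounds lying between control limits plus 3 SD, set per campaign, cut at about 8.5% in these data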
PLC-gamma1 inh: PLC-gamma1 (human) inhibition, primary screen; purified PLC-gamma1, fluorogenic substrate, fluorescence; inhibition, % at 12.2 µM; actives 0.84% (n = 370,000); AID 720700; in the data active = inhibition above about 9.5%
ADAM10 inh: inhibitors of human ADAM10. recombinant ADAM10, EDANS/DABCYL FRET peptide cleavage, 3 h. inhibition, % at 7 µM. actives 0.62% (n = 370,000). AID 720582;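 active = inhibition above a per-campaign cutoff equal to the mean of compounds falling between control-based bounds plus 3 SD, cut at about 20% in these data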
HGIII-sPLA2 inh: Inhibits HGIII-sPLA2 liposome hydrolysis, primary screen | Q9NZ20 | QFRET BODIPY PC-A2 liposome hydrolysis, fluorescence | inhibition, % at 12.2 µM | actives 0.56% (n = 370,000);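 active = inhibition above mean plus 3 SD of compounds lying within the high and low control bounds, cut at about 19% in these data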
KLK7 zymogen act: proKLK7 (human) activation, primary screen | P49862 | purified proKLK7, EDANS-DABCYL substrate fluorescence; 100% is mature enzyme control, 0% vehicle | activation, % at 7 µM | actives 0.9% (n = 370,000) | AID 652039;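 active = activation above the mean of all tested compounds plus 3 SD, computed per campaign excluding outliers beyond control limits, cut at about 13% in these data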
proKLK7 act conf: confirmation of human kallikrein-7 zymogen activators | shares compounds with KLK7 zymogen act | purified proKLK7, EDANS-DABCYL substrate fluorescence; scaled: vehicle 0, mature enzyme 100 | activation, % at 7 µM | actives 68% (n = 3,200) | AID 686949;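 active = activation, as change over the incubation, above the mean of all tested compounds plus 3 SD, cut at about 13% in these data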
EDANS-DABCYL int: fluorescence interference counter-screen for KLK7 activators; shares compounds with KLK7 zymogen act; EDANS-DABCYL substrate fluorescence interference, no enzyme, 4 h; solvent 0%, active enzyme control 100%; activation, % at 7 µM; actives 80% (n = 3,200);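 active = activation above the all-compound mean plus 3 SD, ignoring values outside control-based bounds, cut at about 4.8% in these data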;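 note: value is the 4 h activation minus the activation read at time zero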
Of the large screens only hits and unclear results are named; the others gave an inactive call (follow-up assays come after a bar, where shown).

CCC1CCc2c(sc(NC(=O)c3ccco3)c2C(N)=O)C1 (stereo not given)	KLK7 zymogen act 91 | proKLK7 act conf inactive | EDANS-DABCYL int inactive
C#CCNC(=O)C[C@H]1C[C@@]2(C(=O)OCC)CCCC3=C2N(CCC3)C1=O	none
O=c1oc2c(CN3CCN(CCO)CC3)c(O)ccc2cc1-c1ccccn1	KLK7 zymogen act 60 | proKLK7 act conf 70 | EDANS-DABCYL int 82
CCOc1cc2c(C#N)c(N3CCNCC3)nc(N)c2c(N)n1	KLK7 zymogen act 69 | proKLK7 act conf 67 | EDANS-DABCYL int 64
COc1cccc(Oc2coc3c(CN4CCOCC4)c(O)ccc3c2=O)c1	KLK7 zymogen act 181 | proKLK7 act conf 64 | EDANS-DABCYL int 61
COc1ccc(OC)c(/C=C/C(=O)Oc2ccc(C(C)=O)cc2)c1	KLK7 zymogen act 15.2 | proKLK7 act conf 25.0 | EDANS-DABCYL int 32.0
CCN1CCN(C(=O)c2cc(-c3ccco3)nc3ccccc23)CC1	KLK7 zymogen act 84 | proKLK7 act conf 72 | EDANS-DABCYL int 72
CC(=O)c1c[nH]c(C(=O)NCC2CCCO2)c1 (stereo not given)	KLK7 zymogen act 40 | proKLK7 act conf inactive | EDANS-DABCYL int inactive
CCOC(=O)Cn1cc(CN2C(C(=O)OC)CN(Cc3ccc(Cl)cc3)CCS2(=O)=O)nn1 (stereo not given)	none
COc1cc2c(C#N)c(N3CCOCC3)nc(N)c2c(N)n1	KLK7 zymogen act 22 | proKLK7 act conf 21 | EDANS-DABCYL int 23
C=CCc1c(O)c(CC)cc2c(C)cc(=O)oc12	KLK7 zymogen act 90 | proKLK7 act conf 61 | EDANS-DABCYL int 66
COC1=CC(=O)c2nc(Cl)ccc2C1=O	PLC-gamma1 inh 10, KLK7 zymogen act 92 | proKLK7 act conf 161 | EDANS-DABCYL int 161
Cc1ccc(C2CCC3(CCC(=O)N3CCOC(=O)Nc3ccc(F)cc3)CC2)cc1 (stereo not given)	none
COc1cc2c(cc1OC)C(C)=NC1(CCCCC1)C2	KLK7 zymogen act 101 | proKLK7 act conf 61 | EDANS-DABCYL int 66
COc1ccc([N+](=O)[O-])cc1-c1[nH]c(-c2ccc(C(=O)O)cc2)nc1-c1ccccc1	none
Cc1cc(C)cc(NC(=O)Cc2ccc(NC3=NC4CS(=O)(=O)CC4S3)cc2)c1 (stereo not given)	none
CCN(C(=O)COC(=O)c1ccc(Sc2ncn[nH]2)c([N+](=O)[O-])c1)c1ccccc1	none
COc1ccc(-c2cc3nc[nH]c(=O)c3s2)cc1	KLK7 zymogen act 41.1 | proKLK7 act conf inactive | EDANS-DABCYL int 15.2
CC(=O)c1ccc(-c2cc(C(C)=O)c3n(c2=O)CCC3)cc1	KLK7 zymogen act 44 | proKLK7 act conf 61 | EDANS-DABCYL int 74
Cc1nn(-c2ccccc2)c2sc(C(=O)OC3CCOC3=O)cc12 (stereo not given)	KLK7 zymogen act 20.4 | proKLK7 act conf inactive | EDANS-DABCYL int 13.4
CC(=O)Nc1oc(-c2cccc3ccccc23)nc1C#N	KLK7 zymogen act 77.8 | proKLK7 act conf 71.9 | EDANS-DABCYL int 71.7
CC(C)CC1NC(C(=O)O)Cc2c1[nH]c1ccccc21 (stereo not given)	none
CN1C(=O)c2cc(NC(=O)C3CCCCC3)ccc2OC[C@H]2O[C@@H](CC(=O)NC3CCCC3)CC[C@H]21	none
CCCCCCCCN1C(=O)[C@@H](CC(=O)NCCC(C)C)C[C@@]2(C(=O)OC)C1=C[C@H](C(C)C)O[C@@H]2C1CC1	none
COc1cccc2c(=O)c3c(cnn3C)n(C)c12	KLK7 zymogen act 49 | proKLK7 act conf 68 | EDANS-DABCYL int 67
CN[C@H]1C[C@H]2c3[nH]c4cccc(-c5cccc(F)c5)c4c3CCN2C(=O)[C@H]1[C@H](C)O	none
O=C(C1CCCN1S(=O)(=O)c1ccccc1[N+](=O)[O-])N1CCN(c2ccccc2)CC1 (stereo not given)	none
